Assay results reported in PubChem BioAssay (Tox21).
Inconclusive results are not listed. Active and inactive are the calls of the source. Unless noted, calls come from the whole dose curve; as a rule, active = well fitted curve in the direction sought with a large enough effect in the repeat runs; inconclusive = weak or mixed curves; inactive = no such curve, though single readings can be large; an effect the other way counts as inactive or inconclusive.

Key:
[1] = molecular target: Thyrotropin receptor (Homo sapiens) (UniProt P16473); assay: qHTS assay to identify small molecule antagonists of the thyroid stimulating hormone receptor (TSHR) signaling pathway (AID 1259385; calls by dose curve; note: nearly all actives have a fitted effect of over 20% in size)
Chain of Thyrotropin receptor (Homo sapiens) (P16473 whole entry, looked up): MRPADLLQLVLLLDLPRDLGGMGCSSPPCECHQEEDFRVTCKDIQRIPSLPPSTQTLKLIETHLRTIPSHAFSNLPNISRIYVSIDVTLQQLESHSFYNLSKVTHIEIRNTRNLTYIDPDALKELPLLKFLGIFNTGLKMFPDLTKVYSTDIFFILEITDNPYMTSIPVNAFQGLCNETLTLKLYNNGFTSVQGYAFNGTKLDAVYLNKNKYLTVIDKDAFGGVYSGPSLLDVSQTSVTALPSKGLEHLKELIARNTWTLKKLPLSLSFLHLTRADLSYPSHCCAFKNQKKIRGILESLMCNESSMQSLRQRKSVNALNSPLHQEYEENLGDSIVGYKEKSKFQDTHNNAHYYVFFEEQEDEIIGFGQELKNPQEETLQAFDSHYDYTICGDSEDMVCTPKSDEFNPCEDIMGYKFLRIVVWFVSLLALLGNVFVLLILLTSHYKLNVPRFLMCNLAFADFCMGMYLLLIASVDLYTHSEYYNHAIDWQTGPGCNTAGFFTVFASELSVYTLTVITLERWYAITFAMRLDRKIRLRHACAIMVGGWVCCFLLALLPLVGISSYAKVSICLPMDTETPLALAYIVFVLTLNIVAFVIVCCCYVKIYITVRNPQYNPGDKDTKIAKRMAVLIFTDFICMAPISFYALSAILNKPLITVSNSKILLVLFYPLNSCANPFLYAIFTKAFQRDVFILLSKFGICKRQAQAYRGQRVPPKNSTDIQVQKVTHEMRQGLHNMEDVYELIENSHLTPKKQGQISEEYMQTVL
Outline: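 TSHR-HEK293 cells were plated and held 18 h at 37C/5% CO2, then given compound plus Ro20-1724 and stimulated with TSH at 1.5 ng/mL final. After 30 min at room temperature, cAMP was detected with cAMP-d2/anti-cAMP-cryptate (1 h) by fluorescence.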

[2] = qHTS assay to identify small molecule agonists of the estrogen receptor alpha (ER-alpha) signaling pathway in the presence of an antagonist - cell viability counter screen (AID 1259386);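 note: series mostly up to about 92 µM; cells exposed to compounds for 22 h at 37 °C before the viability read; nearly all actives have a fitted effect of over 30% in size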
Outline: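 Read-out: CellTiter-Fluor fluorescence after 1hr reagent incubation, measured in the same wells as the luciferase readout. VM7Luc4E2 cells were exposed to 15 compound concentrations with 10.0nM ICI-182,780 for 22hr at 37C.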

[3] = molecular target: Progesterone receptor (Homo sapiens) (UniProt P06401); assay: qHTS assay to identify small molecule agonists of the progesterone receptor (PR) signaling pathway (AID 1346784; calls by dose curve; note: nearly all actives have a fitted effect of over 30% in size)
Chain of Progesterone receptor (Homo sapiens) (P06401 whole entry, looked up): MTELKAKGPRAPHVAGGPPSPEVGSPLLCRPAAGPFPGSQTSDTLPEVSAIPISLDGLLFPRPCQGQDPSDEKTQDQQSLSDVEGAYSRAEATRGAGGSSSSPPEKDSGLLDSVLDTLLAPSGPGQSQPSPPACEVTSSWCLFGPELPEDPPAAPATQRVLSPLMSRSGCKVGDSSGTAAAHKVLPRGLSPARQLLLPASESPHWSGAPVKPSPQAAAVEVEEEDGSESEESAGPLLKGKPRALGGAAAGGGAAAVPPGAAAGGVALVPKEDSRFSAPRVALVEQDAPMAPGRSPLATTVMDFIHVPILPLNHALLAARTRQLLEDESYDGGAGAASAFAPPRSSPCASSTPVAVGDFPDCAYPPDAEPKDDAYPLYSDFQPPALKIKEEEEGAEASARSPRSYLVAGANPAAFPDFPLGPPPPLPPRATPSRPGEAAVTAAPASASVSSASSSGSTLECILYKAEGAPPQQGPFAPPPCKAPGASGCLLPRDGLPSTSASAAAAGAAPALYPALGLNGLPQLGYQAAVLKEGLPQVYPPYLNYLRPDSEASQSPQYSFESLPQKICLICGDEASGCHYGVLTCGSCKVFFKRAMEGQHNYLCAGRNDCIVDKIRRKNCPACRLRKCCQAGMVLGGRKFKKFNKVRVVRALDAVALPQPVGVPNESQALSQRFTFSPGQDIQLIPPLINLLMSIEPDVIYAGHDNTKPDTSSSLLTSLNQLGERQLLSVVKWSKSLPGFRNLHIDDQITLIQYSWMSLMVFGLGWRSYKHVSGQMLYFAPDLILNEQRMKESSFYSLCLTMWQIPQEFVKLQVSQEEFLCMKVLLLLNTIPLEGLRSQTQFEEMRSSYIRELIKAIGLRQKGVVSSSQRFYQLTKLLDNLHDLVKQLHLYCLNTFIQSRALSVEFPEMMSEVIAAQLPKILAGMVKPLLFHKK
Outline: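 The screen uses PR-UAS-bla HEK 293T cells in charcoal-stripped serum (2%). Compounds are applied for 16 hr at 37C after a 6 hr pre-incubation, and reporter activity is detected with a FRET beta-lactamase substrate after 2 hr at room temperature.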

[4] = molecular target: Progesterone receptor (Homo sapiens) (UniProt P06401); assay: qHTS assay to identify small molecule antagonists of the progesterone receptor (PR) signaling pathway (AID 1346795; active = well fitted inhibition curve with a large enough effect in the signal ratio in the repeat runs, not every such curve was filed as active; the % refers to the signal ratio)
Outline: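 After 6 hr plating at 37C in 2% stripped-serum medium, PR-UAS-bla HEK293T cells got compounds, then 1 nM R5020. Sixteen hours later, LiveBLAzer substrate was applied for 2 hr at room temperature and fluorescence was recorded.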

[5] = qHTS assay to identify small molecule agonists of the progesterone receptor (PR) signaling pathway - cell viability counter screen (AID 1346799; calls by dose curve; note: nearly all actives have a fitted effect of over 45% in size)
Outline: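 Viability was scored by ATP luminescence (CellTiter-Glo, 30 min, room temperature) in the same wells used for the reporter readout, after 16 hr compound exposure of PR-UAS-bla HEK293T cells.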

[6] = qHTS assay to identify small molecule agonists of the TGF-beta/Smad signaling pathway - cell viability counter screen (AID 1346829); note: top concentration of the series differs between compounds; nearly all actives have a fitted effect of over 45% in size
Outline: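 Compound-treated SBE-bla HEK 293T cells (5 hr, 37 C) were assessed for viability with CellTiter-Glo in parallel with the reporter read.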

[7] = qHTS assay to identify small molecule agonists of the TGF-beta/Smad signaling pathway (AID 1346859; active = well fitted activation curve with a large enough effect in the signal ratio in the repeat runs, not every such curve was filed as active; the % refers to the signal ratio; note: series mostly up to about 77 µM)
Outline: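 Dual-wavelength fluorescence (460/530 nm emission) quantified beta-lactamase expression under the Smad binding element in HEK 293T cells following 5 hr compound treatment at 37 C.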

[8] = molecular target: Thyrotropin-releasing hormone receptor (Homo sapiens) (UniProt P34981); assay: qHTS assay to identify small molecule agonists of the thyrotropin-releasing hormone receptor (TRHR) signaling pathway (AID 1346891; calls by dose curve;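 note: HEK293 cells expressing TRHR with calcium dye readout; series mostly up to about 58 µM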)
Chain of Thyrotropin-releasing hormone receptor (Homo sapiens) (P34981 whole entry, looked up): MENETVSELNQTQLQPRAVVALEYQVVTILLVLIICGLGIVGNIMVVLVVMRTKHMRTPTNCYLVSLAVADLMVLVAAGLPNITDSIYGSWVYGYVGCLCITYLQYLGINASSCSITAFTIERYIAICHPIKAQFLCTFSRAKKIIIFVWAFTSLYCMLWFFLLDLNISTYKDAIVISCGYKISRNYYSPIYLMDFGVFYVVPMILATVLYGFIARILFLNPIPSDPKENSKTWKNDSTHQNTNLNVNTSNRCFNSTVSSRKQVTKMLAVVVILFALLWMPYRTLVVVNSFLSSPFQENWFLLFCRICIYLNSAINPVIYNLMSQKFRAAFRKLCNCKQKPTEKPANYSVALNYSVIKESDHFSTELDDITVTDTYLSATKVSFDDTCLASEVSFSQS
Outline: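 Kinetic fluorescence (3 min, 1 s intervals) reported intracellular calcium after compound transfer onto TRHR-Hek293 cells pre-loaded with dye for 2 h at 37 °C.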

[9] = Human pregnane X receptor (PXR) small molecule agonists, qHTS cell viability counter screen (AID 1346977); note: nearly all actives have a fitted effect of over 50% in size
Outline: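 HepG2 cells stably carrying the PXR-Luc reporter are cultured with 5% charcoal-stripped FBS and treated with compounds for 24hr. CellTiter-Fluor is added at 23hr and fluorescence is read after 1hr.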

[10] = Caspase-3/7 induction in HepG2 cells by small molecules, qHTS assay (AID 1346978); note: nearly all actives have a fitted effect of over 15% in size
Outline: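 Wild-type HepG2 cells (2,000/well) were settled 5 h at 37 C, 5% CO2, then exposed to compounds in DMSO for 17 h. Caspase-3/7 activity was read by luminescence 30 min after adding Caspase-Glo 3/7 reagent at room temperature.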

[11] = Caspase-3/7 induction in CHO-K1 cells by small molecules, qHTS cell viability counter screen (AID 1346979); note: nearly all actives have a fitted effect of over 35% in size
Outline: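 Seeding: 1,500 CHO-K1 cells/well. Rest: 5hr, 37C. Treatment: compounds in DMSO, 16hr. Read: CellTiter-Fluor, 1hr, fluorescence.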

[12] = Caspase-3/7 induction in CHO-K1 cells by small molecules, qHTS assay (AID 1346980); note: nearly all actives have a fitted effect of over 15% in size
Outline: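 Wild-type cells were seeded at 1,500 per well and settled 5 hr at 37 C, 5% CO2, then exposed to DMSO-dissolved compounds for 17 hr. Caspase-Glo 3/7 reagent was added, and luminescence was read after 30min at room temperature.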

[13] = Caspase-3/7 induction in HepG2 cells by small molecules, qHTS cell viability counter screen (AID 1346981); note: series mostly up to about 92 µM; nearly all actives have a fitted effect of over 30% in size
Outline: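 Fluorescence read-out of live-cell protease activity (CellTiter-Fluor) after 1 hr with reagent. This was measured in the same wells as the caspase-3/7 luminescence, on HepG2 cells exposed to DMSO-dissolved compounds for 16 hr at 37 C.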

[14] = molecular target: Nuclear receptor subfamily 1 group I member 2 (Homo sapiens) (UniProt O75469); assay: Human pregnane X receptor (PXR) small molecule agonists, qHTS assay (AID 1346982); note: nearly all actives have a fitted effect of over 35% in size
Chain of Nuclear receptor subfamily 1 group I member 2 (Homo sapiens) (O75469 whole entry, looked up): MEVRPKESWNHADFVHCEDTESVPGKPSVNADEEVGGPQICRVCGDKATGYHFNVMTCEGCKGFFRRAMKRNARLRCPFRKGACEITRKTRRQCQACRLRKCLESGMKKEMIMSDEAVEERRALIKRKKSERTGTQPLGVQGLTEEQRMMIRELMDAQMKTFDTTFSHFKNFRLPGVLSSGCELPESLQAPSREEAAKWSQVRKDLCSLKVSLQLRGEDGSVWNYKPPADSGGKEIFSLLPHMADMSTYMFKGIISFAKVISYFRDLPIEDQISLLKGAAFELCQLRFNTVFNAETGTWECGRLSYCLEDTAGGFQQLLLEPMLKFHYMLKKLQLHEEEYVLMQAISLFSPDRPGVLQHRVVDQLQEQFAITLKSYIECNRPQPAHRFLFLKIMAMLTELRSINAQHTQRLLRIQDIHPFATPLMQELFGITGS
Outline: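 HepG2 PXR-Luc reporter line, 5% charcoal-stripped FBS; 5 hr pre-incubation, compound (DMSO) 24 hr at 37 C/5% CO2; ONE-Glo 30 min RT; luminescence read-out.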

[15] = molecular target: Nuclear receptor subfamily 1 group I member 2 (Rattus norvegicus) (UniProt Q9R1A7); assay: Rat pregnane X receptor (rPXR) activation by small molecules, qHTS assay (AID 1346983); settings: rPXR luciferase reporter cells, One-Glo luminescence, 24 h; active compounds read high; note: nearly all actives have a fitted effect of over 20% in size
Chain of Nuclear receptor subfamily 1 group I member 2 (Rattus norvegicus) (Q9R1A7 whole entry, looked up): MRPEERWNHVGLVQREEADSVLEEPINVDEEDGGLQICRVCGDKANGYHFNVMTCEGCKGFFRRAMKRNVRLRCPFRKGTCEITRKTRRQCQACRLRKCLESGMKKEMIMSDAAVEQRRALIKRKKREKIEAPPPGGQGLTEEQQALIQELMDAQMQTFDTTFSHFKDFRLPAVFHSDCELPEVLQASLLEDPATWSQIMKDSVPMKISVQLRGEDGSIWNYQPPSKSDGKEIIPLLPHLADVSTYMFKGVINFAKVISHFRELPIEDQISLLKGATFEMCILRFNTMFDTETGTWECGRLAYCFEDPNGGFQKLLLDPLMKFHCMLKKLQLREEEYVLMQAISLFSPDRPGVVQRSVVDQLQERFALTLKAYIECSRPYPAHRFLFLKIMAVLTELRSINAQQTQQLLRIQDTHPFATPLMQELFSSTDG
Outline: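 Cell-based rPXR luciferase reporter assay, 2,000 cells per well, rested 5hr at 37 C before compound addition in DMSO, then 24 hr at 37 C. One-Glo reagent was added and luminescence read after 30 min at room temperature.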

[16] = molecular target: Nuclear receptor subfamily 1 group I member 2 (Homo sapiens) (UniProt O75469); assay: CYP3A4 induction through human pregnane X receptor (PXR) by small molecules, qHTS assay (AID 1346984); note: nearly all actives have a fitted effect of over 40% in size
Outline: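 HepG2-derived DPX-2 line carrying PXR plus a CYP3A4-promoter luciferase reporter; cells plated 5 hr, compound-exposed 24 hr at 37C. CYP3A4 activity probed with 3uM (final) Luciferin-IPA for 3hr, then luciferase read after One-Glo.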

[17] = molecular target: Nuclear receptor subfamily 1 group I member 2 (Homo sapiens) (UniProt O75469); assay: Human pregnane X receptor (PXR) activation by small molecules, qHTS assay (AID 1346985); note: nearly all actives have a fitted effect of over 40% in size
Outline: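 DPX-2 cells (HepG2 co-transfected with a PXR response element and a CYP3A4-promoter luciferase construct) were seeded at 2,000 per well, rested 5 hr at 37C, then exposed to DMSO-dissolved compounds for 24 hr. Activation was read as luciferase luminescence.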

[18] = qHTS assay to identify small molecule antagonists of the progesterone receptor (PR) signaling pathway - cell viability counter screen (AID 1346798); note: series mostly up to about 92 µM; nearly all actives have a fitted effect of over 50% in size
Outline: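 Viability was determined by ATP-based luminescence (CellTiter-Glo) in PR-UAS-bla HEK293T cells cultured in 2% charcoal-stripped serum and incubated 16 hr with compounds under R5020 stimulation.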

[19] = qHTS assay to identify small molecule antagonists of the TGF-beta/Smad signaling pathway - cell viability counter screen (AID 1346824); note: nearly all actives have a fitted effect of over 50% in size
Outline: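 SBE-bla HEK 293T cells were plated overnight at 37 C, then given compounds in DMSO plus TGF-beta1 (added as 0.25 ng/mL solution) for 5 hr. After the bla read, CellTiter-Glo was added to the same wells and luminescence read after 30 min at room temperature.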

[20] = molecular target: Thyrotropin-releasing hormone receptor (Homo sapiens) (UniProt P34981); assay: qHTS assay to identify small molecule antagonists of the thyrotropin-releasing hormone receptor (TRHR) signaling pathway (AID 1346877; active = well fitted inhibition curve with a large enough effect in the repeat runs, not every such curve was filed as active; note: series mostly up to about 51 µM)
Outline: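 HEK293/TRHR cells, 18 h, 37 °C; Ca2+ dye 2 h; cpd 5 min RT; TRH 1 nM final; fluorescence read 3 min, 1 s intervals; 15 concs, triplicate.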
% is set by controls: 0 for no effect and ±100 for the full control effect.

CC(C)CCCC(C)N (stereo not given)
inactive: Potency [1] | Potency [2] | Potency [3] | Potency [4] | Potency [5] | outcome [6] | outcome [7] | outcome [8] | Potency [9] | Potency [10] | Potency [11] | outcome [12] | Potency [13] | Potency [14] | max activation [15] -5.35% | Potency [16] | Potency [17]

Cc1cnc(NS(=O)(=O)c2ccc(N)cc2)nc1
inactive: Potency [1] | Potency [2] | Potency [3] | Potency [18] | Potency [5] | Potency [19] | outcome [7] | outcome [20] | outcome [8] | Potency [9] | Potency [10] | Potency [11] | outcome [12] | Potency [13] | Potency [14]

CCC(C)S (stereo not given)
inactive: activity change, negative = inhibition [1] -0.487% [at 3.27 µM] | activity change, negative = cytotoxicity [2] 1.97% [at 3.27 µM] | activation [3] -0.0244% [at 3.27 µM] | activity change, negative = cytotoxicity [18] -5.62% [at 3.27 µM] | activity change, negative = cytotoxicity [5] 1.88% [at 3.27 µM] | viability change, negative = cytotoxic [19] -5.42% [at 2.72 µM] | activity change, negative = cytotoxicity [6] 8.43% [at 2.72 µM] | activation [7] -0.527% [at 2.72 µM] | activity, negative = inhibition [20] -1.08% [at 1.81 µM] | activation [8] 0.209% [at 2.04 µM] | activity change, negative = cytotoxicity [9] 2.43% [at 3.27 µM] | caspase activation [10] -0.355% [at 3.27 µM] | activity change, negative = cytotoxicity [11] 5.39% [at 3.27 µM] | caspase-3/7 activation [12] 1.28% [at 3.27 µM] | activity change, negative = cytotoxicity [13] -0.646% [at 3.27 µM] | activation [14] -2.18% [at 3.27 µM]

O=c1n(CCO)c(=O)n(CCO)c(=O)n1CCO
inactive: Potency [1] | Potency [2] | Potency [3] | Potency [4] | Potency [5] | outcome [7] | outcome [8] | Potency [9] | Potency [10] | Potency [11] | outcome [12] | Potency [13] | Potency [14]

CCc1ccc(O)c(OC)c1
inactive: Potency [1] | Potency [2] | Potency [3] | Potency [5] | outcome [6] | outcome [7] | outcome [20] | outcome [8] | Potency [9] | Potency [10] | Potency [11] | outcome [12] | Potency [13] | Potency [14]

CCSC(=O)N(CC(C)C)CC(C)C
inactive: Potency [1] | Potency [2] | Potency [3] | Potency [18] | Potency [5] | Potency [19] | outcome [7] | Potency [9] | Potency [10] | Potency [11] | outcome [12] | Potency [13] | Potency [14]

COC(C)(C)CCCC(C)CC=O (stereo not given)
inactive: Potency [1] | Potency [2] | Potency [3] | Potency [18] | Potency [5] | Potency [19] | outcome [20] | outcome [8] | Potency [9] | Potency [10] | outcome [12] | Potency [13] | Potency [14]

CS(=O)(=O)O
inactive: Potency [1] | Potency [2] | Potency [3] | Potency [5] | outcome [6] | outcome [7] | outcome [20] | outcome [8] | Potency [9] | Potency [10] | Potency [11] | outcome [12] | Potency [13] | Potency [14]
